Compound activity from PubChem.
D1 mod = allosteric modulators of human D1 dopamine receptor. P21728. HEK293 D1, CRE-luciferase, dopamine EC30 potentiation; actives deviate in either direction. B-score at 10 µM. 5.9% of 58,000 active. AID 641;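 active = luminescence count or its row- and column-corrected plate score outside the 99.7% band of the plate's sample wells, on either side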
Target sequence (P21728 whole entry, looked up): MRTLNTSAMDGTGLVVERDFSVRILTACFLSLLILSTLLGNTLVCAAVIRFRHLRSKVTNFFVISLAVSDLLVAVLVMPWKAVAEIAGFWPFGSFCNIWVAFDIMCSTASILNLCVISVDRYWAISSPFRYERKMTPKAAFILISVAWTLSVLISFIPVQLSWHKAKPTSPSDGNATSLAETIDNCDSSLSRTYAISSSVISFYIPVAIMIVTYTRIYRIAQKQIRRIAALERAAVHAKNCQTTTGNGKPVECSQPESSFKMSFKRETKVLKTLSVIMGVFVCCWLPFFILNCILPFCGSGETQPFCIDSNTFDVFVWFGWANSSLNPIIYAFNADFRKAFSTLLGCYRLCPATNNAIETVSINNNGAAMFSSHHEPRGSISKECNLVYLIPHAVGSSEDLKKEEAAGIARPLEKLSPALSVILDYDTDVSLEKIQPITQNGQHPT
EphB4 antag = EphB4-ephrin-B2 interaction antagonism; P54760; EphB4 LBD / TNYL-RAW-Alexa532 peptide, fluorescence polarization; inhibition, % at 7 µM; 0.15% of 97,000 active;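 active = inhibition above the screen-wide mean inhibition plus 3 SD, cut at about 15% in these data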;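 note: 0% = DMSO wells and 100% = excess unlabeled TNYL-RAW peptide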
DAT uptake mod = changed human dopamine transporter uptake under cocaine IC80; AID 449768; B-score at 10 µM; LLC-PK1 hDAT cells, [14C]-dopamine uptake with cocaine IC80; actives deviate in either direction; 1.3% of 110,000 active; Q01959;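 active = Z score or B-score, a plate-position-corrected score, falls beyond the plate's 99.7% confidence bounds, in either direction; inactive = both scores lie inside the 99.7% bounds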;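 note: scored against the spread of the other compound wells on the same plate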
Numbers without * were called inactive; . = not tested or not shown; ! = not confirmed by another sample. The entries come from a sample that favours hits as a whole.

SMILES	D1 mod	EphB4 antag	DAT uptake mod
O=C(NNC(=O)c1ccco1)c1cccc([N+](=O)[O-])c1	.	-1.1	1.56
CCOC(=O)/C=C(\C)Nc1cc(C)nn1-c1ccccc1	-4.79*	.	-0.0474
Cc1cn(C(=O)c2ccccc2)c(=S)n1-c1ccc(Br)cc1	.	5.9	0.52
Cc1ccc(C(=O)N2c3ccc(F)cc3CCC2C)o1 (centres undefined)	0.0551	0.6	-1.5
Cc1cc(N2C(=O)CCC2=O)ccc1NC(=O)c1cccs1	.	2.8	-0.47
CCN1CCN(C(c2cccs2)C(C)NC(=O)c2ccccc2OC)CC1 (centres undefined)	-0.168	.	0.46
Cc1ccc(Cc2nnc3n(-c4cccc(C)c4)nc(C(=O)c4ccccc4)n3c2=O)cc1	.	-8.3	1.47
COc1ccc(OC)c(NC(=O)CN(c2ccc(C)cc2)S(=O)(=O)c2c(C)noc2C)c1	4.63*	0.2	-0.00503
COc1ccc(-n2c(Cc3cccn3C)nnc2SCC(=O)Nc2cccc(NC(C)=O)c2)cc1	-0.479	6.2	0.18
CCCCCCSc1nc(O)c(C2OC(=O)c3c2ccc(OC)c3OC)c(=O)n1-c1ccccc1 (centres undefined)	.	2.4	0.591
COC(=O)c1ccc(Cn2nc(C)cc2C)cc1	.	13.7	-1.29
CCOC(=O)c1sc(=S)n(C)c1C	.	-4.8	-0.165
Cc1[nH]n(-c2ccccc2)c(=S)c1C=Nc1cccc([N+](=O)[O-])c1	.	3.9	0.377
Cc1cc(C)cc(N(C(C)C(=O)NCCC2=CCCCC2)S(C)(=O)=O)c1 (centres undefined)	.	3.9	1.8
COC(=O)c1ccc(Cn2nc(C)c(Br)c2C)cc1	-2.74*	5.7	0.242
CC(=O)N(C(C)=O)C1=C(C#N)C2(CCCCC2)Cc2ccccc21	.	-1.9	0.0298
Cn1c(C(=O)NCCCN2CCCC2=O)cc2c(=O)n(C)c3ccccc3c21	0.0182	-4.5	0.849
COc1ccccc1-c1nnc(SCc2nc3ccccc3s2)n1C	.	1.6	-0.152
CCS(=O)(=O)n1nc(-c2ccccc2)nc1SC	.	8.0	0.0568
CN(c1ccc(C(=O)N2CCOCC2)cc1[N+](=O)[O-])C1CCCCC1	.	0.5	0.0361
C=CCC(NCc1ccco1)c1ccc(OC)cc1OC (centres undefined)	0.101	-3.6	1.44
Cc1[nH]n(-c2ccc([N+](=O)[O-])cc2)c(=O)c1N=Nc1nc2ccccc2s1	.	-2.4	.
C/C=C/C(=O)N1CC2(CC(c3cccc(NC(=O)COc4ccc(Cl)cc4)c3)=NO2)C[C@@H]1C(N)=O (some centres undefined)	.	.	-0.258
CCCCN(C)C(=O)CCC(=O)Nc1ccc2nc(N3CCOCC3)cc(C)c2c1	0.351	-8.5	2.48
O=C(COc1ccc(Cl)cc1Cl)NC(=O)N1CCOCC1	-0.738	3.2	-0.139
SMILES	D1 mod	EphB4 antag	DAT uptake mod
CCc1nnc(NC(=O)[C@@H](NC(=O)c2cccc(S(=O)(=O)N3CCOCC3)c2)C(C)C)s1	.	-2.3	1.11
CCOC(=O)c1[nH]c2ccccc2c1NC(=O)C1CCCC1	6.86*	.	-0.367
O=C(O)c1ccc(-n2nnnc2Oc2cccc3cccnc23)cc1	.	3.6	-0.0489
Cc1ccccc1N(CC(=O)N/N=C/c1cc(C)n(-c2ccccc2C)c1C)S(C)(=O)=O	.	-0.6	-2.69*
O=C(NNC(=S)NC(=O)C12CC3CC(CC(C3)C1)C2)c1ccncc1	.	-1.5	0.159
COC(=O)c1ccccc1NC(=O)c1sc(N)nc1C	.	4.4	1.54
COc1ccc(C2N=C(c3ccccc3)NC(c3ccccc3)=N2)cc1	.	2.5	0.42
CCOC(=O)C(C(=O)OCC)C(Nc1ccc(Br)cc1)c1ccccc1 (centres undefined)	.	-5.5	0.5
COc1ccccc1OCCCCCc1c(C)n[nH]c1C	-0.936	-5.9	1.17
COc1cc(C2N=C(c3ccccc3)NO2)cc(Br)c1O (centres undefined)	0.478	2.7	2.61*
N#Cc1c(-c2ccco2)cc(C2CC2)nc1N	.	-5.5	0.269
COC(=O)c1cc2nc(-c3ccc(OC)cc3)cc(C(F)(F)F)n2n1	1.55	-4.8	-2.17*
CCOC(=O)C1CCCN(CC(=O)Nc2c(C(=O)OC)[nH]c3ccc(Cl)cc23)C1 (centres undefined)	1.47	-1.8	2.92*
O=c1c2c(nc3cc(-c4cccc(Cl)c4)[nH]n13)CCC2	.	8.7	-0.8
O=C(Nc1ncc(Cc2ccccc2)s1)C1CCCO1 (centres undefined)	-3.73*	-4.7	-0.361
O=C1CC(NCCC2=CCCCC2)C(=O)N1c1cccc(Cl)c1Cl (centres undefined)	.	-0.8	3.54*
O=C(C1=C[C@@H](c2ccccc2)C[C@@H](OCCCCO)O1)N1CCOCC1	.	.	-0.17
CCOC(=O)N1c2ccccc2C=CC1OCC (centres undefined)	.	.	-0.0693
Cc1nn(Cc2ccccc2)c(Cl)c1C(=O)OCc1nnc(-c2ccc(Cl)cc2)o1	0.296	6.0	2.62*
Nn1c(SCC(=O)NC(=O)NCc2ccco2)nnc1-c1ccc(OC(F)F)cc1	.	0.3	.
Cc1cc(C)nc(SC2=CS(=O)(=O)c3ccccc32)n1	1.83	-1.9	-7.73*
CC(=O)Nc1cccc(NC(=O)CSc2nnc(Cc3cccn3C)n2-c2ccc(C)cc2)c1	-0.035	16.4*	-0.387
O=S(=O)(Cc1cc(Oc2ccccc2)nc(-c2ccccc2)n1)c1ccccc1	.	0.0	-0.646
Cc1ccccc1Cn1ccc(NC(=O)c2cnn3c(C(F)(F)F)cc(-c4ccco4)nc23)n1	-4.44*	3.6	1.4
CCOC(=O)c1nnc(-c2ccc(C)cc2)nc1Oc1ccc(Cl)cc1Cl	.	-2.1	-2.69*
SMILES	D1 mod	EphB4 antag	DAT uptake mod
Cc1ccc(N2C(=O)CC2(C#N)c2ccc(OCc3ccccc3)cc2)cc1 (centres undefined)	.	1.2	0.246
Cc1ccc(NC(=O)c2c(C)noc2C)cc1	.	-1.4	0.364*
O=C(Nc1nc2n(n1)C(c1ccc(Cl)cc1)CC(c1ccc(Cl)cc1)N2)c1ccco1 (centres undefined)	-0.702	20.7*	1.28
C=CCn1c(N)c(C(=O)OCC)sc1=S	.	-1.1	1.06
CC(C)OC(=O)c1ccc(NC(=O)c2ccco2)cc1	.	0.7	1.31
CSc1nnc(-c2ccccc2)o1	1.5	5.0	-0.266
CN(C)/C=N/c1cc(=O)n(C)c(=O)n1Cc1ccccc1	.	.	0.0101
COc1cccc2cc(/C(C)=N/Nc3nc(-c4cc(C)ccc4C)cs3)c(=O)oc12	.	3.4	0.77
Cn1c(C(=O)NCCN2CCOCC2)cc2c(=O)n(C)c3ccccc3c21	-0.273	2.3	1.43
c1ccc(CNc2ncnc3nc[nH]c23)cc1	.	4.3	-0.179
O=C(CCCC(=O)N1CCCc2ccccc21)N1CCCc2ccccc21	-0.269	-13.6	2.72*
CC1CCc2ccccc2N1C(=O)c1cccs1 (centres undefined)	.	-8.9	-7.3*
Cc1cc(N)n2nc(-c3ccccc3)cc2n1	-3.43*	.	.
O=C(c1cccc(Br)c1)N1CCN(C(=O)c2cccc(Br)c2)CC1	.	-6.9	2.18*
COc1ccc(S(=O)(=O)N2CCCC(C(=O)O)C2)cc1 (centres undefined)	-2.62*	3.2	.
